HIF-2a block – HIF-2a reporter inhibitors, primary screen, luminescence, 786-0 RCC cells; 786-0 RCC cells HIF-2a reporter, luciferase luminescence, overnight; inhibition, % at 18.8 µM; hit rate 0.72% among 360,000; AID 624352, 2012;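 active = inhibition of the luminescence signal of 40% or more relative to plate controls, in a single-dose primary screen at 18.75 µM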
MITF TRPM1 inh – inhibitors of MITF-dependent TRPM1 promoter reporter, primary screen, cell-based, SK-MEL-5, single point, luciferase; SK-MEL-5 TRPM1 promoter luciferase, 24 h; inhibition, % at 12.5 µM; hit rate 0.83% among 330,000;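 active = mean inhibition across replicates of 60% or more, whatever share of single replicates reaches that level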
KKLEB cytotox – cytotoxicity in KKLEB CF airway cells, primary screen, cytotoxicity control for CF NF-kB inhibitor project, cell-based, uHTS, fluorescence assay plates. hit rate 0.36% among 360,000. activity change (cytotoxicity), % at 5 µM. KKLEB CF airway cells viability, ATPlite luminescence, overnight; stronger effect = lower value; cells stimulated with P. aeruginosa culture filtrate;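 active = corrected activity change at or below -50% at 5 µM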
Peg3 promoter – Peg3 promoter-driven luciferase inhibitors, primary screen, cell-based, HeLa, luciferase luminescence | HeLa PEG-Prom luciferase reporter, overnight | inhibition, % at 20 µM | hit rate 1.7% among 360,000 | AID 588405, 2011;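 active = inhibition of at least 50% at 20 µM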
CF NFkB inh – inhibitors of PAF-induced NF-kB signaling, primary screen, cell-based, GFP fluorescence, uHTS; hit rate 0.86% among 360,000; KKLEB NF-kB-GFP reporter, GFP fluorescence overnight; inhibition, % at 5 µM;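 active = at least 50% inhibition at 5 µM, scaled per plate between neutral and stimulator controls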;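 note: PAF is a Pseudomonas aeruginosa culture filtrate used as stimulus; plate controls were PAF-stimulated DMSO wells for no effect and unstimulated DMSO wells for full effect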
Beta2AR agonist – beta2AR agonists driving receptor internalization, primary screen, cell-based, FAP fluorogen, flow cytometry; Beta-2 adrenergic receptor (Homo sapiens), P07550; Am2.2-beta2AR cells; response, % (concentration not given with the values); hit rate 0.43% among 340,000;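 active = response above a set limit, near 3 SD of response in nonfluorescent compounds, cut at about 42% in these data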
Target sequence (P07550 whole entry, looked up): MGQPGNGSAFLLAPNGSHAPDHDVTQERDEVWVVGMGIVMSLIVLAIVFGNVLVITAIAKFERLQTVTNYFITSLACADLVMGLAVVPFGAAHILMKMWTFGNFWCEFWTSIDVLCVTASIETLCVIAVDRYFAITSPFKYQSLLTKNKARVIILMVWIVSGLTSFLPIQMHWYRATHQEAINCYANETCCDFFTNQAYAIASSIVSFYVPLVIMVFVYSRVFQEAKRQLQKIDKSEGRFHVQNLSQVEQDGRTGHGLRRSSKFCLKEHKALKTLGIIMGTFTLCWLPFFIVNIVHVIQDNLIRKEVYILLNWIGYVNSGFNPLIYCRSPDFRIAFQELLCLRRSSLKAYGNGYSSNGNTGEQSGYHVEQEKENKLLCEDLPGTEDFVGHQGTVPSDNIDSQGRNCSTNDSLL
CF NFkB conf – inhibitors of PAF-induced NF-kB signaling, retest, confirmation, cell-based, GFP fluorescence, single concentration | shares compounds with CF NFkB inh | KKLEB CF airway cells, overnight | inhibition, % at 5 µM | hit rate 64% among 1,300; in the data active = inhibition above about 40%;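 note: stimulus PAF is a Pseudomonas aeruginosa filtrate and not platelet activating factor; plate controls were DMSO wells with stimulus for no effect and unstimulated DMSO wells for full effect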
An asterisk follows results filed as active. Rows were chosen to be rich in hits. Some 2.8% of all compounds tested hit in one or more screens of this group.

Results for Cc1ccccc1NC(=O)Nc1nc(C(N)c2ccccc2)cs1 (stereo not drawn) ?
HIF-2a block: -18.2; KKLEB cytotox: 1.0; Peg3 promoter: 3.9; CF NFkB inh: 3.9

Results for CCCC1/C(=N/O)CC(c2ccccc2)NC1c1ccccc1 (stereo not drawn) ?
HIF-2a block: 20.7; MITF TRPM1 inh: 2.8; KKLEB cytotox: -2.8; Peg3 promoter: 59.8*; CF NFkB inh: 74.7*; Beta2AR agonist: 14.8; CF NFkB conf: 59.6*

What do the screens show for `COc1ccccc1Cc1c(-c2cccc(Br)c2)nc2c(C)cc(Br)cn12`?
HIF-2a block: -173.0; KKLEB cytotox: -6.3; Peg3 promoter: -24.0; CF NFkB inh: 55.1*; CF NFkB conf: 5.4

What do the screens show for `O=C(Nc1ccc2c(c1)OCCO2)c1cc(-c2ccccn2)nc2ccc(Br)cc12`?
HIF-2a block: 6.7; MITF TRPM1 inh: 10.4; KKLEB cytotox: -32.5; Peg3 promoter: 8.6; CF NFkB inh: 61.6*; Beta2AR agonist: 2.6; CF NFkB conf: 56.4*

Results for Cc1c([N+](=O)[O-])c2ccc(O)cc2n1-c1ccccc1 ?
HIF-2a block: 3.3; MITF TRPM1 inh: -1.4; KKLEB cytotox: -1.7; Peg3 promoter: 31.0; CF NFkB inh: 67.5*; Beta2AR agonist: 4.3; CF NFkB conf: 78.0*

What do the screens show for `Cc1ccc(N2C(=O)C3C(C2=O)N2CCCN2C3c2ccccc2)cc1C` (stereo not drawn)?
HIF-2a block: 0.0; MITF TRPM1 inh: -0.8; KKLEB cytotox: 1.8; Peg3 promoter: 7.6; CF NFkB inh: 10.8; Beta2AR agonist: -8.9

What do the screens show for `Oc1ccc(Cl)cc1Cc1cc(Cl)ccc1O`?
HIF-2a block: -7.7; MITF TRPM1 inh: 4.5; KKLEB cytotox: 29.6; Peg3 promoter: 42.0; CF NFkB inh: 77.0*; Beta2AR agonist: 18.3; CF NFkB conf: 90.2*

What do the screens show for `O=C(/C=C/c1cccc([N+](=O)[O-])c1)n1cnc2ccccc21`?
HIF-2a block: 27.7; MITF TRPM1 inh: 66.6*; KKLEB cytotox: -3.2; Peg3 promoter: 100.4*; CF NFkB inh: 82.4*; Beta2AR agonist: 15.1; CF NFkB conf: 66.9*

Results for O=C(O)c1ccc(CSc2nnc(-c3ccc(Cl)cc3)o2)cc1 ?
HIF-2a block: -25.2; MITF TRPM1 inh: -5.5; KKLEB cytotox: -1.8; Peg3 promoter: -2.8; CF NFkB inh: 5.6; Beta2AR agonist: 5.9

What do the screens show for `COc1ccc(NC(=O)C[C@H]2C(=O)N(C3CCCCC3)C[C@@H]2C)cc1`?
HIF-2a block: -1.3; KKLEB cytotox: 6.1; Peg3 promoter: 0.1; CF NFkB inh: -10.7

How did NC(=O)c1cccc(Nc2nc(C(N)Cc3ccc(C(F)(F)F)cc3)cs2)n1 (stereo not drawn) do in these assays?
HIF-2a block: -13.7; KKLEB cytotox: -9.5; Peg3 promoter: 26.7; CF NFkB inh: -11.2

Results for ON=C1c2ccccc2-c2cc(Br)ccc21 ?
HIF-2a block: -52.6; MITF TRPM1 inh: -6.3; KKLEB cytotox: -5.8; Peg3 promoter: -39.3; CF NFkB inh: 77.8*; Beta2AR agonist: 12.2; CF NFkB conf: 73.0*

What do the screens show for `Cc1ccnc(NC(=O)CSc2cc(=O)n(C)c3ccccc23)c1`?
HIF-2a block: -263.9; MITF TRPM1 inh: -1.9; KKLEB cytotox: -25.5; Peg3 promoter: 69.7*; CF NFkB inh: 88.0*; Beta2AR agonist: -13.1; CF NFkB conf: 52.3*

Results for Cc1ccccc1CN1C(=O)c2ccccc2S1(=O)=O ?
HIF-2a block: 3.1; MITF TRPM1 inh: -2.1; KKLEB cytotox: 14.0; Peg3 promoter: 0.7; CF NFkB inh: -1.6; Beta2AR agonist: -2.4

How did O=C(CC[C@H]1O[C@@H](n2ccc(=O)[nH]c2=O)[C@H](O)[C@@H]1O)N[C@H](Cc1ccccc1)C(=O)NC1CCCCC1 do in these assays?
HIF-2a block: 14.8; KKLEB cytotox: -4.8; Peg3 promoter: 5.3; CF NFkB inh: 3.3

What do the screens show for `O=C(/C=C/c1cn(CC(O)CN2CCCCCC2)c2ccccc12)c1cccs1` (stereo not drawn)?
HIF-2a block: -56.1; MITF TRPM1 inh: 7.5; KKLEB cytotox: -11.2; Peg3 promoter: -18.4; CF NFkB inh: -8.6; Beta2AR agonist: -73.8

What do the screens show for `C[C@H](O)[C@@H]1CN2CCc3c([nH]c4ccccc34)[C@@H]2C[C@@H]1N(C)C(=S)NCCc1ccccc1`?
HIF-2a block: 0.6; KKLEB cytotox: -1.8; Peg3 promoter: 17.1; CF NFkB inh: -37.2

What do the screens show for `O=Nc1ccc(NO)c2ccccc12`?
HIF-2a block: 0.5; KKLEB cytotox: -19.1; Peg3 promoter: -22.8; CF NFkB inh: 85.1*; CF NFkB conf: 53.9*

Results for COc1ccc(OC)c(S(=O)(=O)NCC(c2ccco2)S(=O)(=O)c2ccccc2)c1 (stereo not drawn) ?
HIF-2a block: 1.9; MITF TRPM1 inh: 11.8; KKLEB cytotox: 12.4; Peg3 promoter: 4.0; CF NFkB inh: 50.1*; Beta2AR agonist: 8.0; CF NFkB conf: 24.4

Results for COc1cc(O)c(CC=C(C)C)c(O)c1C(=O)CCc1ccc(O)cc1 ?
HIF-2a block: -303.3; MITF TRPM1 inh: -11.1; KKLEB cytotox: -4.1; Peg3 promoter: 12.9; CF NFkB inh: 51.8*; Beta2AR agonist: 9.7; CF NFkB conf: 43.6*

How did COc1cc(/C=C/CNC[C@H]2O[C@@H](n3cnc4c(=O)[nH]c(N)nc43)[C@H](O)[C@@H]2O)ccc1O do in these assays?
HIF-2a block: 1.1; KKLEB cytotox: -4.0; Peg3 promoter: 8.8; CF NFkB inh: 5.4

What do the screens show for `O=C(NCc1cccnc1)c1cc(C2CCCCN2C(=O)c2ccc3c(c2)CCO3)on1` (stereo not drawn)?
HIF-2a block: 8.3; KKLEB cytotox: -7.1; Peg3 promoter: 6.0; CF NFkB inh: -2.3

How did C[C@H]1CN([C@@H](C)CO)S(=O)(=O)c2ccc(C#Cc3ccccn3)cc2O[C@H]1CN(C)Cc1ccc(F)cc1 do in these assays?
HIF-2a block: -14.8; KKLEB cytotox: -9.5; Peg3 promoter: -18.8; CF NFkB inh: 1.0

How did CN(C)C=Nc1c(C(=O)c2ccccc2)sc2nccc(N(C)C)c12 do in these assays?
HIF-2a block: -1.9; MITF TRPM1 inh: -1.1; KKLEB cytotox: -3.6; Peg3 promoter: -24.8; CF NFkB inh: 52.8*; Beta2AR agonist: 2.0; CF NFkB conf: 56.6*

What do the screens show for `c1cnc2ccc(-n3ccnc3)cc2c1`?
HIF-2a block: 3.7; KKLEB cytotox: -27.0; Peg3 promoter: 2.3; CF NFkB inh: 55.2*; CF NFkB conf: 48.7*
